Results on 93 compounds are retold here after PubChem BioAssay AID624040 (The Scripps Research Institute Molecular Screening Center, 2012).

Values joined by “and” are separate entries in the source; they are usually repeats but may differ in a detail not shown here. Equal entries are not always repeated. Hit rate of the full screen: of about 360,000 compounds, about 2,100 (0.58%) were called active.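 The calls were made as follows: active = inhibition above a per-plate cutoff, the mean of that plate's test compounds plus 3 SD (cut at about 27% in these data); inactive = the rest.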 For the sample, actives were picked, then their nearest neighbours and some compounds at random. The source holds several records for some structures; these can differ, active in one and inactive in another.

Muscarinic acetylcholine receptor M5 (Homo sapiens), sequence (P08912 whole entry, looked up): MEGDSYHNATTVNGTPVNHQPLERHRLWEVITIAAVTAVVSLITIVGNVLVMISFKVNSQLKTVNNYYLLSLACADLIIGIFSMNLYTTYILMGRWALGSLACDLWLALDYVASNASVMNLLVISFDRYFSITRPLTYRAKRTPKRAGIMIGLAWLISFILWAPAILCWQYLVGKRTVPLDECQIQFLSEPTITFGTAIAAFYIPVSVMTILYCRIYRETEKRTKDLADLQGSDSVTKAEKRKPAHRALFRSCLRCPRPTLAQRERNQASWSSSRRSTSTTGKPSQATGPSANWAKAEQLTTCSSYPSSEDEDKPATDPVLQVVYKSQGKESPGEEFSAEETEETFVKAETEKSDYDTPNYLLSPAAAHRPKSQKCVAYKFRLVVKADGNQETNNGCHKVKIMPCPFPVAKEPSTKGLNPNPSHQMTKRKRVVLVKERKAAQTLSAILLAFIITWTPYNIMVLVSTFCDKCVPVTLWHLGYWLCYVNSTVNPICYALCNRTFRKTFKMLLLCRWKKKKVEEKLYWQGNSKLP

This assay concerns the target Muscarinic acetylcholine receptor M5 (Homo sapiens) (UniProt P08912). Kind of assay: CHRM5 blockers of acetylcholine calcium response – CHO cells, Fluo-8 calcium fluorescence, primary screen (AID 624040).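 Also: 0% = acetylcholine EC80 with DMSO and 100% = DMSO without agonist.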 To be noted: CHO-hM5 cells, ACh EC80, at 3 µM, stronger effect = higher value.
Take `O=C(Nc1ccc(Cl)cn1)c1ccccc1-c1ccccc1`: the inhibition is 10.9% (inactive).

For `CN(C)CCNC(=O)c1ccc(Cl)c2cc3ccccc3nc12`, the inhibition was 0.61% (inactive). Turning to `CCN(CC)S(=O)(=O)c1ccc(N(C)CCc2ccc(OC)c(OC)c2)nc1`, the inhibition was 3.43% (inactive).

For `COC(=O)[C@]12CCCCC=C1N(CCC1=CCCCC1)C(=O)[C@H](CC(=O)N1CCSCC1)C2`, the inhibition was 1.29% (inactive). The value for `CN1CCC(=NNC(=O)c2ccc(N(Cc3ccc(Cl)cc3)S(C)(=O)=O)cc2)CC1` was -3.74% (inactive); that for `Cc1ccc(NC(=O)c2sccc2C)cc1[N+](=O)[O-]` was 10.3% (inactive). The value for `CC[C@@H](C)[C@@H]1CN([C@@H](C)CN2CCC[C@H]2CN2C(N)=NC[C@H]2C(C)C)C(=N)N1CCc1ccc(Cl)c(Cl)c1` was -2.75% (inactive); that for `COc1ccc(CNc2ncnc3ccccc23)cc1` was 33.8% (active); that for `CCOc1ccc(-n2c(N)c(C(=O)NCC3CCCO3)sc2=S)cc1` (stereo not drawn) was 3.05% (inactive). For `O=C(CNCCO)NC12CC3CC(CC(C3)C1)C2`, the inhibition is -2.76% (inactive).

`COc1ccc(CCNC2=C(Cl)C(=O)N(Cc3ccccc3)C2=O)cc1OC`: the inhibition was 31.8% (active). The value for `O=C(O)CCC(=O)Nc1ccc(OCC2CCCO2)cc1` (stereo not drawn) was -4.56% (inactive); that for `Cc1csc(NC(=O)CSc2ccc(-c3ccc(F)cc3)nn2)n1` was 6.55% (inactive).

On to `CSCCC(C(=O)NC1=NCCS1)N1C(=O)c2ccccc2C1=O` (stereo not drawn), for which the inhibition is 6.62% (inactive). On to `CN1CCC[C@@H]1CCO[C@](C)(c1ccccc1)c1ccc(Cl)cc1`, for which the inhibition is 98.5% (active).

On to `CCOC(=O)CCP(=O)(O)C(O)(c1ccccc1)c1ccccc1`, for which the inhibition was -4.02% (inactive). The result for `CC(Sc1sc(=S)sc1SC(C)C(=O)O)C(=O)O` (stereo not drawn) reads 0.68% (inactive); that for `CO/N=C(\C(=O)N[C@@H]1C(=O)N2C(C(=O)O)=C(COC(C)=O)CS[C@H]12)c1csc(N)n1` (stereo in doubt), 0.17% (inactive) and 51.3% (active) and 30.6% (active); that for `CC(=O)N1CC(C)c2scc(C)[n+]2-c2ccccc21` (stereo not drawn), -1.76% (inactive).

`O=C(C1CC1)N1N=C2CCCCC2C1(O)C(F)(F)F` (stereo not drawn): the inhibition was 13.2% (inactive). The result for `CCC(C)C(NC(=O)C1CCC(=O)N1C(=O)OCc1ccccc1)C(=O)NC(C(=O)N1CCCC1C(N)=O)C(C)CC` (stereo not drawn) reads 5.74% (inactive); that for `O=C(c1cc(C(=O)N2CCN(c3ccc(F)cc3)CC2)cc([N+](=O)[O-])c1)N1CCN(c2ccc(F)cc2)CC1`, 29.5% (active); that for `Cc1ccc(S(=O)(=O)N2CCCC(C(=O)N3CCN(C)CC3)C2)cc1` (stereo not drawn), -2.93% (inactive). The value for `N#CCCN(C(=S)Nc1ccc(Cl)c(Cl)c1)C1CCCCC1` was 24.6% (inactive); that for `COc1cc(OC)cc(-c2c(C#Cc3ccsc3)c3cc(-c4ccc(OC)cc4F)ccc3n2C)c1` was 8.22% (inactive). The result for `CC(=O)Nc1ccc(S(=O)(=O)NCC(=O)OCc2cc(=O)oc3ccc4ccccc4c23)cc1` reads 0.62% (inactive); that for `CSc1nsc(NC(=O)Nc2ccccc2)n1`, 31.1% (active).

Take `Cc1ccc(C(=O)N2CCCc3ccccc32)c(Cl)c1`: the inhibition was 16.7% (inactive). For `O=c1[nH]c2ccccc2n1C1CCN(CCOc2ccccc2)CC1`, the inhibition was 8.05% (inactive). The result for `COc1cc(OC)c2ccc(=O)oc2c1C(CCN1CCN(c2ccccc2)CC1)c1ccc2c(c1)OCO2` (stereo not drawn) reads 31.3% (active); that for `CCOc1ccc(-n2c(SCC(=O)NC3CCS(=O)(=O)C3)nnc2-c2cccnc2)cc1` (stereo not drawn), 0.02% (inactive); that for `CCCCCc1c(-c2ccc(OC)c(OC)c2)ncn1CCc1ccccc1OC`, 15.1% (inactive). The value for `CC(C)c1ccc2oc(=O)cc(CN3CCN(Cc4ccccc4)CC3)c2c1` was 27.9% (active). `COc1cccc(CNC(=O)CCC2CCCN(C(=O)c3ccoc3C)C2)c1` (stereo not drawn): the inhibition was 12.6% (inactive). The value for `O=C(CSc1nccn1-c1cccc(F)c1)NC1CCCC1` was 0.21% (inactive); that for `O=C(CSc1nnc(-c2c[nH]c3ccccc23)n1-c1ccc(F)cc1)NCc1ccco1` was -3.75% (inactive).

Turning to `COc1ccc(S(=O)(=O)NCCOc2ccccc2)cc1F`, the inhibition is -2.02% (inactive). The result for `CC(C)(C)N(CC#CCC(O)(c1ccccc1)C1CCCC1)CCO` (stereo not drawn) reads 8.39% (inactive); that for `COc1ccc(CC(=O)Nc2nc(-c3ccc(F)c(F)c3)cs2)cc1OC`, 32.4% (active). The result for `CC(NC(=O)c1ccc(Cl)cc1)C(=O)N1CCCCC1` (stereo not drawn) reads -2.56% (inactive); that for `CCC(=O)c1ccc(OCC(=O)N(CC)CC2COc3ccccc3O2)cc1` (stereo not drawn), -6.74% (inactive); that for `O=C(CSc1nccc(=O)[nH]1)Nc1ccc(N2CCOCC2)c(Cl)c1`, 12.6% (inactive). The value for `CCOC(=O)C(CO)NC(=O)C1(NC(C)=O)CCCC1` (stereo not drawn) was 5.55% (inactive). Regarding `FC(F)(F)Oc1ccccc1C(c1nnnn1C1CCCCC1)N1CCN(C/C=C/c2ccccc2)CC1` (stereo not drawn), the inhibition was -11.2% (inactive). The result for `Cc1cc(C(F)(F)F)nn1CC(=O)N1CCCC1` reads -0.38% (inactive). The result for `OC(c1ccccc1)(c1ccccc1)C1CCN(CCCOc2ccccc2)CC1` reads 97.1% (active); that for `CCSc1nsc(NC(=O)Nc2cccc(C(C)=O)c2)n1`, 22.5% (inactive); that for `CCC(C(=O)Nc1ccc(C(C)C)cc1)c1ccccc1` (stereo not drawn), 19.2% (inactive).

On to `Cc1ccc(OCc2cc(C(=O)N(C)CCn3ccnc3C)no2)cc1C`, for which the inhibition is -4.53% (inactive). Turning to `Nc1nnc(SCC(=O)NC2CCCc3ccccc32)s1` (stereo not drawn), the inhibition is 2.63% (inactive). The result for `Cc1cc(-c2ccc(C)c(S(=O)(=O)NCCCN(Cc3ccccc3)C(C)C)c2)on1` reads -8.38% (inactive).

Take `CC(=O)CC(CC(=O)NC1CCCCC1)c1ccccc1` (stereo not drawn): the inhibition is 8.42% (inactive). The result for `O=C(c1cncc(Br)c1)N1CCN(c2ccc([N+](=O)[O-])cc2)CC1` reads 15.7% (inactive); that for `N#C/C(=C/c1ccc(N2CCCCC2)o1)C(=O)NCCc1c[nH]c2ccccc12`, 31.6% (active). The value for `Cc1c(-c2ccccc2)nc(N)c(C#N)c1-c1cccs1` was 8.1% (inactive). As to `COC(=O)c1c(-c2cccs2)csc1NC(=O)CSc1ncnc2sc(C)c(C)c12`, the inhibition is -0.42% (inactive). The result for `CCN1CCN(C(=O)N[C@@H](C(=O)N[C@@H]2C(=O)N3C(C(=O)O)=C(CSc4nnnn4C)CS[C@H]23)c2ccc(O)cc2)C(=O)C1=O` reads -7.79% (inactive). The value for `O=S(=O)(Nc1ccccc1)c1ccc(NS(=O)(=O)c2cccs2)cc1` was 3.98% (inactive). The result for `COc1cccc(-c2ccc(C#N)c(SCC(=O)NCCc3ccc(Cl)cc3)n2)c1` reads -0.91% (inactive); that for `Cc1ccn2c(=O)c(C(=O)NCCC3=CCCCC3)c(O)nc2c1`, 2.86% (inactive); that for `Cc1ccc(S(=O)(=O)n2oc(=O)c(C3CCCCC3)c2N)cc1`, 33.2% (active).

Turning to `N#Cc1ccc(COC(=O)Cn2nnc(-c3ccccc3)n2)cc1`, the inhibition is 1.41% (inactive). Consider `COc1cccc(-n2c(N)cc(=O)nc2SCC(=O)Nc2cc(C)on2)c1`, for which the inhibition was -11.3% (inactive). As to `CC(C)CN(C(=O)Cn1c(=O)cnc2ccccc21)C1CCS(=O)(=O)C1` (stereo not drawn), the inhibition was 99.6% (active).

Consider `Cc1cc(C(=O)N2CCN(c3ccccn3)CC2)c(C)o1`, for which the inhibition was -9.14% (inactive). The result for `S=C(Nc1ccc(Br)cc1)NC1CCN(Cc2ccccc2)CC1` reads -2.81% (inactive). The value for `O=C(Cc1ccc(S(=O)(=O)N2CCOCC2)s1)NCCOc1ccccc1F` was -4.35% (inactive). The value for `Cc1ccc(C(=O)C[n+]2cc(-c3ccccc3)n3c2CCCCC3)cc1` was 4.95% (inactive) and 0.73% (inactive); that for `CCCCCCCCn1c2c(c(=N)c3c1CCC3)CCCC2` was 32.9% (active). As for `COc1cc(C(=O)NCc2ccc(-n3cccc3)cc2)cc(OC)c1OC`, the inhibition is 21.1% (inactive). The result for `Cc1cc(CN(C)C(=O)c2cc(COc3ccc(C)c(C)c3)on2)n[nH]1` reads -7.18% (inactive). The value for `COc1ccc(CN(C)C(=O)Cc2c[nH]c3ccccc23)c(OC)c1OC` was 1.21% (inactive); that for `CCOc1ccc(C(=O)NCC(=O)N2CCCCCCC2)cc1OCC` was 1.82% (inactive); that for `CC(=O)NC(c1cccs1)c1cc(Br)c2cccnc2c1O` (stereo not drawn) was -3.57% (inactive). The result for `O=[N+]([O-])c1ccc(N2CCN(c3ccc(F)cc3)CC2)cn1` reads 8.5% (inactive); that for `CCC(C(=O)OCC(=O)Nc1ccc(C(=O)Nc2ccc(OC)cc2)cc1)c1ccccc1` (stereo not drawn), 36.3% (active). In the case of `CN(C)C1=NC[C@H](Cc2ccccc2)N1CCc1ccc(F)cc1`, the inhibition was 2.48% (inactive). The result for `CN(C)C1CN(Cc2cn(Cc3ccccc3)nn2)S(=O)(=O)C1` (stereo not drawn) reads 0.6% (inactive). The value for `CCN(CC)S(=O)(=O)c1ccc(N(C)Cc2cccc(OC)c2OC)nc1` was 22.7% (inactive); that for `COc1ccc(-c2cc3nc(C)c(CCC(=O)NC(C)CCc4ccco4)c(C)n3n2)c(OC)c1` (stereo not drawn) was -13.5% (inactive). The result for `COc1c(O)ccc2c1CN1CCc3cc4c(cc3C1C2)OCO4` (stereo not drawn) reads 4.81% (inactive).

For `Cc1cc(-c2ccc(S(=O)(=O)N3CCN(c4cccc(C(F)(F)F)c4)CC3)s2)on1`, the inhibition was 53.9% (active). Turning to `COc1ccc(NC(=O)c2sccc2SCC#N)cc1`, the inhibition is 2.72% (inactive). The result for `Cc1nnc(SCCCCSc2nnc(C)c(=O)[nH]2)[nH]c1=O` reads -7.67% (inactive); that for `Cc1ccc(NC(=O)c2cc([N+](=O)[O-])ccc2Cl)c(O)c1`, 1.06% (inactive).

Consider `COc1ccc(CNC(=O)COc2cccnc2[N+](=O)[O-])cc1`, for which the inhibition was 8.36% (inactive).

Regarding `c1ccc2c(c1)CSc1sccc1C2=C1CCNCC1`, the inhibition was 99% (active). The result for `CCOc1ccc(Br)cc1S(=O)(=O)N1CCC(C(=O)O)CC1` reads 10.7% (inactive). The result for `CCc1c(Nc2ccccc2Cl)nc(N)[nH]c1=O` reads 6.79% (inactive); that for `OC[C@@H]1CN(Cc2ccc3c(c2)OCO3)C[C@H](n2cnc3c(NCc4ccco4)ncnc32)O1`, -1.64% (inactive).

Turning to `COc1ccc(S(=O)(=O)N(C)CC(=O)NCCCN2CCOCC2)cc1Cl`, the inhibition is 8.37% (inactive). The value for `CSc1ccccc1OCc1cc(C(=O)N2C[C@H]3CC[C@H]2C3)no1` was 23.9% (inactive). As for `COC(=O)CN(C(=S)Nc1ccc(Cl)cc1)C1CC(=O)N(c2ccc(OC)cc2)C1=O` (stereo not drawn), the inhibition is 11.6% (inactive).
